# A selection follows.
# TNAP inh pNP: human TNAP inhibition, p-nitrophenol detection; P05186; purified TNAP, pNPP hydrolysis, absorbance 405 nm; inhibition, % at 20 µM; 21,000 tested, under 10 active;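 also: 0% = DMSO only wells and 100% = 1 mM levamisole wells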
# Target sequence (P05186 whole entry, looked up): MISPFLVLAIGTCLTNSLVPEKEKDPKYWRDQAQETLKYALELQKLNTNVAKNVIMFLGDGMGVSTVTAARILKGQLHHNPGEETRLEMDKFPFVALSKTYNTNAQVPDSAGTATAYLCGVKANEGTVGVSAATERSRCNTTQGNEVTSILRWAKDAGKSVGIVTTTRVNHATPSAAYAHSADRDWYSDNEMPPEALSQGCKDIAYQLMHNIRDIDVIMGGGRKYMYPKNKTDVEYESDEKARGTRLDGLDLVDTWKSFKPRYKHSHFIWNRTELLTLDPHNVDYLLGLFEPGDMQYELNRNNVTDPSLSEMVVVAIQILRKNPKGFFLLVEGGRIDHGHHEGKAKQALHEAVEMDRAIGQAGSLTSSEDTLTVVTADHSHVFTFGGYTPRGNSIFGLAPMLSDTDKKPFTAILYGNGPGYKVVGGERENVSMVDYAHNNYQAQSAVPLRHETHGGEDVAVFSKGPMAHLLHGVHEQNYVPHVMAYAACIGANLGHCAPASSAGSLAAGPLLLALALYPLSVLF
# TNAP inh Pi: inhibitors of human tissue-nonspecific alkaline phosphatase | P05186 | purified TNAP, pNPP, malachite green phosphate absorbance | inhibition, % at 20 µM | 21,000 tested, under 10 active | AID 614
# The depositor's hits bear a star.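 The calls were made as follows: active = inhibition above 50% at the 20 µM single-dose screen; inactive = the rest.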
SMILES,TNAP inh pNP,TNAP inh Pi
Cc1noc(C)c1C(=O)OCC(=O)c1cc(C)n(Cc2ccccc2Cl)c1C,8,19
O=C(CN1CCC(n2nnc3cc(F)ccc32)CC1)Nc1ccccc1N1CCOCC1,-9,-3
COc1cc(OC)cc(C(=O)N2CCN(c3ncccn3)CC2)c1,-2,-24
Cc1cc(N/C=C2\CCCCC2=O)no1,0,0
Cc1ccccc1OCc1nnc2c3cnn(C)c3ncn12,4,16
CCCCn1nnnc1NCc1cccc(OC)c1OC,0,5
CCOC(=O)c1c(C)noc1CP(=O)(c1ccccc1)c1ccccc1,5,20
CC(C)c1cc(NCCCN2CCOCC2)n2c(nc3ccccc32)c1C#N,1,7
COc1ccc(CCNc2c(C)c(C)nc3ncnn23)cc1,4,4
CCOC(=O)COc1ccc(C(=O)NC2CCCCC2)cc1,-39,-50
COCCCn1c(Cc2ccccc2)nnc1SCC(=O)N1CCCCC1,-4,5
O=C1NC(c2ccccc2)C(C(=O)c2cccs2)=C1O (stereo not given),1,7
COc1ccc(Cl)c(Cn2c(NCCCO)nc3c2c(=O)n(C)c(=O)n3C)c1,8,9
Cc1nc2ccccn2c1C(=O)NCc1cccnc1,0,6
COC(=O)CSc1nnc(CNc2ccc(OC)cc2)n1C,6,-4
CC(NC(=O)C(NC(=O)C1CCCN1C(=O)OC(C)(C)C)C(C)C)C(N)=O (stereo not given),4,5
C=C(C)n1c(=O)[nH]c2ccccc21,0,10
O=C(Nc1ccc(Cc2ccc(NC(=O)C3CC3)c(O)c2)cc1O)C1CC1,-23,-42
COc1cc(N2CN=c3s/c(=C\c4ccccn4)c(=O)n3C2)cc(OC)c1OC,4,-6
N#Cc1c(NC(=O)Cn2cnc3ccccc3c2=O)oc(-c2ccccc2)c1-c1ccccc1,3,16
CC12C(=O)N(c3nccs3)C(=O)C1C1C=CC2C1 (stereo not given),4,7
COc1cc(S(=O)(=O)NCc2ccccc2)ccc1F,2,15
COC(=O)C(NC(=O)c1ccco1)(Nc1ccc(Br)cn1)C(F)(F)F (stereo not given),2,5
Cn1c(N2CCN(C(=O)C34CC5CC(CC(C5)C3)C4)CC2)nc2ccccc21,1,7
CCCc1n[nH]c2c1C(=O)C(C(=O)OC)C(C)(C)C2 (stereo not given),6,12
SMILES,TNAP inh pNP,TNAP inh Pi
COc1c2c(nc3occc13)C(CCC(C)(C)O)(OC)C(O)CC2 (stereo not given),6,0
CCn1c(Cc2ccccc2)nnc1SCC(=O)Nc1nnc(-c2ccccc2)s1,4,10
CCCS(=O)(=O)N1CCN(C(=O)COc2ccc(-c3ccccc3)cc2)CC1,1,6
CC(=O)Oc1c(Cl)c(N2CCOCC2)c(OC(C)=O)c2ccccc12,-3,-13
Cn1nnnc1SCCNCc1ccncc1,10,14
CSc1ccc(N2C(=O)NC3(CCCCC3)C2=O)cc1,-10,0
Cc1cccc(OCCCCCn2ccnc2)c1,-1,4
